Reference: PubChem BioAssay AID1159580 (chemical genetic matrix, 2015)
Out of some 5,500 compounds screened, about 2,000 (36%) were called active. Inconclusive results (about 18%) are left out. Rule as the data show it: active = normalized growth mostly below about 0.91 (no sharp cut-off); inconclusive = no clear call, values can overlap the other calls; inactive = mostly above about 0.92. The list shows a part of the results.

Assay: chemical genetic growth profiling, strain panel (AID 1159580);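 also: tested at 20 µM; growth read once vehicle control cultures reached saturation at 30 °C; 1 = growth at the plate median or of vehicle wells; lower values mean less growth of the strain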
Details: S. cerevisiae deletion strains, growth OD

Measured: normalized growth

O=[N+]([O-])/C=C/c1ccc(F)cc1
active: locus YAR019C, strain CDC15, hits give low values 0.0937 | locus YBL105C, strain PKC1, hits give low values 0.0926 | locus YBR135W, strain CKS1, hits give low values 0.0816 | locus YBR136W, strain MEC1, hits give low values 0.0978 | locus YBR160W, strain CDC28, hits give low values 0.091 | locus YDL017W, strain CDC7, hits give low values 0.0902 | locus YDL028C, strain MPS1, hits give low values 0.0982 | locus YDL101C, strain DUN1, hits give low values 0.107 | locus YDL108W, strain KIN28, hits give low values 0.102 | locus YDL132W, strain cdc53, hits give low values 0.0889 | locus YDL214C, strain PRR2, hits give low values 0.091 | locus YDR052C, strain DBF4, hits give low values 0.0848 | locus YDR054C, strain cdc34, hits give low values 0.0951 | locus YDR226W, strain ADK1, hits give low values 0.0885 | locus YDR477W, strain SNF1, hits give low values 0.1 | locus YER123W, strain YCK3, hits give low values 0.102 | locus YER133W, strain GLC7, hits give low values 0.0933 | locus YFL009W, strain cdc4, hits give low values 0.0899 | locus YFL029C, strain CAK1, hits give low values 0.0948 | locus YFR003C, strain YPI1, hits give low values 0.0906 | locus YFR019W, strain FAB1, hits give low values 0.0982 | locus YFR028C, strain CDC14, hits give low values 0.0877 | locus YGR040W, strain KSS1, hits give low values 0.104 | locus YGR052W, strain FMP48, hits give low values 0.113 | locus YGR092W, strain DBF2, hits give low values 0.0999 | locus YHR030C, strain SLT2, hits give low values 0.111 | locus YHR079C, strain IRE1, hits give low values 0.117 | locus YHR082C, strain KSP1, hits give low values 0.121 | locus YHR205W, strain SCH9, hits give low values 0.00904 | locus YIL147C, strain SLN1, hits give low values 0.0998 | locus YJL095W, strain BCK1, hits give low values 0.109 | locus YJL128C, strain PBS2, hits give low values 0.0952 | locus YJL157C, strain FAR1, hits give low values 0.0885 | locus YJR016C, strain ILV3, hits give low values 0.0868 | locus YJR066W, strain TOR1 (second series), hits give low values 0.0953 | locus YJR066W, strain TOR1, hits give low values 0.114 | locus YKL048C, strain ELM1, hits give low values 0.113 | locus YKL067W, strain YNK1, hits give low values 0.087 | locus YKL101W, strain HSL1, hits give low values 0.0964 | locus YKL193C, strain SDS22, hits give low values 0.0853 | locus YKL203C, strain TOR2, hits give low values 0.107 | locus YLR113W, strain HOG1, hits give low values 0.129 | locus YLR133W, strain CKI1, hits give low values 0.099 | locus YLR403W, strain SFP1, hits give low values -0.000358 | locus YML070W, strain DAK1, hits give low values 0.0913 | locus YMR001C, strain CDC5, hits give low values 0.0877 | locus YMR205C, strain PFK2 (second series), hits give low values 0.0893 | locus YMR277W, strain FCP1, hits give low values 0.0903 | locus YNL006W, strain LST8, hits give low values 0.0904 | locus YNL020C, strain ARK1, hits give low values 0.102 | locus YNL161W, strain CBK1, hits give low values 0.0853 | locus YNL183C, strain NPR1, hits give low values 0.124 | locus YNL207W, strain RIO2, hits give low values 0.091 | locus YNL222W, strain SSU72, hits give low values 0.0861 | locus YNL307C, strain MCK1 (second series), hits give low values 0.11 | locus YOL078W, strain AVO1, hits give low values 0.0833 | locus YOL136C, strain PFK27, hits give low values 0.0966 | locus YOR061W, strain CKA2, hits give low values 0.0873 | locus YOR119C, strain RIO1, hits give low values 0.112 | locus YOR231W, strain MKK1, hits give low values 0.106 | locus YOR329C, strain SCD5, hits give low values 0.0906 | locus YPL031C, strain PHO85, hits give low values 0.0996 | locus YPL153C, strain RAD53, hits give low values 0.101 | locus YPL204W, strain HRR25, hits give low values 0.102 | locus YPL209C, strain IPL1, hits give low values 0.0882 | locus YPL256C, strain CLN2, hits give low values 0.135 | locus YPR025C, strain CCL1, hits give low values 0.0876 | locus YPR106W, strain ISR1, hits give low values 0.0871 | locus YPR111W, strain DBF20, hits give low values 0.0892 | strain NNK1, hits give low values 0.096 | strain TSCII, hits give low values 0.0924
